Molecules are shown by their SMILES.

This experiment relates to HT29 sg-Ctrl (RNF43 wildtype). As to the kind of experiment: cell viability activity relative to DMSO (negative = inhibition); higher = more viable cells (less growth inhibition). Conditions: 5 µM; 96 h. The protocol: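 Broad Repurposing Library primary screen at a single dose of 5 uM. HT29 sg-Ctrl and HT29 RNF43 G659fs CRISPR-edited isogenic cells were seeded at 2500 cells/well in 384-well plates in duplicate and treated for 96 h. Viability was read by CellTiter-Glo and reported as % activity relative to DMSO, with MG132 as the positive control (negative = growth inhibition).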
On to `CN1C/C=C/CCOc2cccc(c2)-c2ccnc(n2)Nc2cccc(c2)C1`, for which the cell viability activity was -89.6%.

On to `Nc1ccc(-c2ccc3ncc4ccc(=O)n(-c5cccc(C(F)(F)F)c5)c4c3c2)cn1`, for which the cell viability activity was -42.1%.

`CCOc1cc(C(=O)N2CCC(N3CCN(C)CC3)CC2)ccc1Nc1ncc2c(n1)N(C1CCCC1)c1ccccc1C(=O)N2C`: the cell viability activity is -65.5%.

Take `CCc1c(O)cc(O)c(C(=O)c2ccc(OCCN3CCOCC3)c(OC)c2)c1CC(=O)N(CCOC)CCOC`: the cell viability activity was -90%.

`CC(C)(C)c1ccc(-c2nc3ccccc3[nH]2)cc1`: the cell viability activity is -67.1%.

With `C=CC(=O)Nc1cccc(Nc2nc(Nc3ccc(OCCOC)cc3)ncc2F)c1`, the cell viability activity is -44.1%.

For the compound `CCCC1(CCC)CCC2(CCN(CCCN(CC)CC)C2)CC1`, the cell viability activity is -95.6%.

Regarding `CN[C@@H](C)C(=O)N[C@H](C(=O)N1CCC[C@H]1C(=O)N[C@H]1c2ccccc2C[C@H]1OCC#CC#CCO[C@@H]1Cc2ccccc2[C@@H]1NC(=O)[C@@H]1CCCN1C(=O)[C@@H](NC(=O)[C@H](C)NC)C1CCCCC1)C1CCCCC1`, the cell viability activity was -77.2%.

Regarding `Clc1ccc(CSC(Cn2ccnc2)c2ccc(Cl)cc2Cl)cc1` (stereo not drawn), the cell viability activity was -29%.

Regarding `O=C(NOC[C@H](O)CO)c1ccc(F)c(F)c1Nc1ccc(I)cc1F`, the cell viability activity was -85%.

For `O=C(Nc1ccncc1)Nc1ccc(-c2nc(N3CCOCC3)nc(N3C4CCC3COC4)n2)cc1`, the cell viability activity is -36.2%.

As for `CN1CCCN=C1COC(=O)C(O)(c1ccccc1)C1CCCCC1` (stereo not drawn), the cell viability activity was -50.3%.

Consider `O=[N+]([O-])c1ccc2c(c1)S(=O)(=O)C=C2`, for which the cell viability activity was -91%.

In the case of `COC(=O)C1=C(C#N)NC(C)=C(C(=O)OC(C)C)C1c1cccc([N+](=O)[O-])c1` (stereo not drawn), the cell viability activity was -65.8%.

Regarding `COc1cc2ncn(-c3cc(OCc4ccccc4C(F)(F)F)c(C(N)=O)s3)c2cc1OC`, the cell viability activity is -65.4%.

Turning to `CNCCCOc1cc(F)c(-c2c(Cl)nc3ncnn3c2N[C@@H](C)C(F)(F)F)c(F)c1`, the cell viability activity was -62.1%.

For the compound `CN(c1ccccc1CNc1nc(Nc2ccc3c(c2)CC(=O)N3)ncc1C(F)(F)F)S(C)(=O)=O`, the cell viability activity is -57.8%.

As to `C[C@H](Nc1ncnc2nc[nH]c12)c1cc2cccc(Cl)c2c(=O)n1-c1ccccc1`, the cell viability activity is -24.3%.

`O=C(NC[C@H](O)CO)c1ccncc1Nc1ccc(I)cc1F`: the cell viability activity is -91.2%.

On to `CC(C)/N=c1\cc2n(-c3ccc(Cl)cc3)c3ccccc3nc-2cc1Nc1ccc(Cl)cc1`, for which the cell viability activity was -75.7%.

For `CCNC(=O)c1noc(-c2cc(C(C)C)c(O)cc2O)c1-c1ccc(CN2CCOCC2)cc1`, the cell viability activity is -86%.

With `Cc1ccc(S(=O)(=O)C=CC#N)cc1`, the cell viability activity is -97.7%.

For `Cc1nc(NC(=O)N2CCC[C@H]2C(N)=O)sc1-c1ccnc(C(C)(C)C(F)(F)F)c1`, the cell viability activity is -16%.

As to `COC(=O)Nc1nc2cc(C(=O)c3ccc(F)cc3)ccc2[nH]1`, the cell viability activity is -51.2%.

Consider `CCc1nc(C(N)=O)c(Nc2ccc(N3CCC(N4CCN(C)CC4)CC3)c(OC)c2)nc1NC1CCOCC1`, for which the cell viability activity was -61.8%.

On to `COc1c(OCCCN2CCOCC2)ccc2c3n(c(=NC(=O)c4cnc(N)nc4)nc12)CCN3`, for which the cell viability activity is -46.8%.

Regarding `O=C(CCCCCCC(=O)Nc1ccccc1)NO`, the cell viability activity is -84.4%.

For `CCOc1cc2ncc(C#N)c(Nc3ccc(F)c(Cl)c3)c2cc1NC(=O)/C=C/CN(C)C`, the cell viability activity was -78.7%.

As to `Nc1ncnc2c1c(-c1cccc(OCc3ccccc3)c1)cn2C1CC(CN2CCCC2)C1` (stereo not drawn), the cell viability activity is -56.6%.

Regarding `COc1ccc2c(O[C@@H]3C[C@H]4C(=O)N[C@]5(C(=O)NS(=O)(=O)C6CC6)C[C@H]5/C=C\CCCCN(C)C(=O)[C@@H]4C3)cc(-c3nc(C(C)C)cs3)nc2c1C`, the cell viability activity was -23.2%.

As for `Nc1ccc(F)cc1NC(=O)c1ccc(CNC(=O)/C=C/c2cccnc2)cc1`, the cell viability activity was -64.8%.

Regarding `CCN1CCN(Cc2ccc(Nc3ncc(F)c(-c4cc(F)c5nc(C)n(C(C)C)c5c4)n3)nc2)CC1`, the cell viability activity was -44.9%.

`CCN(CC)Cc1ccc2cc(COC(=O)Nc3ccc(C(=O)NO)cc3)ccc2c1`: the cell viability activity was -84.2%.

Turning to `CN1CC[C@H](c2c(O)cc(O)c3c(=O)cc(-c4ccccc4Cl)oc23)[C@H](O)C1`, the cell viability activity is -87.7%.

For `COC(=O)c1ccc2c(C(=Nc3ccc(N(C)C(=O)CN4CCN(C)CC4)cc3)c3ccccc3)c(O)[nH]c2c1`, the cell viability activity was -34.2%.

In the case of `CN1CCC(NC(=O)c2cc(-c3c(O)cc(O)cc3Oc3ccc([N+](=O)[O-])cc3)on2)CC1`, the cell viability activity is -21.1%.

As to `CCN(CC)CCOCCOC(=O)C(CC)(CC)c1ccccc1`, the cell viability activity is -61.1%.

In the case of `CNCc1ccc(-c2cc(-c3nc(-c4ccc(S(=O)(=O)C(C)C)cc4)cnc3N)on2)cc1`, the cell viability activity was -74.5%.

For the origin of these results see the supplement of paper PMC9177965.
